{
  "source": "PubChem BioAssay (NCATS)",
  "note": "Results filed as inconclusive are left out. A call without a number means that no potency is given here. Active and inactive are the calls of the source. Calls come from the whole dose curve; as a rule, active = well fitted inhibition curve with a large enough effect; inconclusive = small, poorly fitted or top-dose-only effect; inactive = flat fitted curve, though single readings scatter.",
  "data": [
    {"target": "Calcium and integrin-binding protein 1 (Homo sapiens) (UniProt Q99828)", "sequence (Q99828 whole entry, looked up)": "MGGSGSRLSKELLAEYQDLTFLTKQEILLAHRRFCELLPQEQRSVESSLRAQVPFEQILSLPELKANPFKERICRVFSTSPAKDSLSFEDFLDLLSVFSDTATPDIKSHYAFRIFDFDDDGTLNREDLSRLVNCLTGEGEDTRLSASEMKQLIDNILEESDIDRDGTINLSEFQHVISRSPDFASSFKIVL", "test": "Primary qHTS for Identification of Calcium Integrin Binding Protein 1 (CIB1) Competitor (AID 1508620); note: top concentration of the series differs between compounds", "conditions": "CIB1-GST / FITC-alphaIIb peptide fluorescence polarization; series mostly up to 114 µM", "summary_of_the_method": "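Fluorescence polarization competition: GST-tagged CIB1 (1 uM final) preincubated with compound 15 min at room temperature, then FITC-labelled alphaIIb peptide (100 nM final) added. After 15 min at room temperature, polarization read at Ex 480/Em 540.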", "values": [
      {"smiles": "O=C(Nc1ccc(-c2ccccc2)nc1)c1cccs1", "Potency": "inactive"},
      {"smiles": "COc1cccc(OC)c1C1=Nn2c(nnc2-c2ccccc2C)SC1", "Potency": "inactive"},
      {"smiles": "COc1cccc(CNc2ccc(S(=O)(=O)Nc3ccc(C)nc3)cc2)c1O", "Potency": "inactive"},
      {"smiles": "Cc1ccc(OCCn2c(CCNC(=O)c3ccc4ccccc4c3)nc3ccccc32)cc1", "Potency": "inactive"},
      {"smiles": "O=C(O)c1ccc(-c2cccc(-c3nn4c(=O)cc(N5CCNCC5)nc4s3)c2)cc1", "Potency": "inactive"},
      {"smiles": "Cc1noc(C)c1-c1ccc2ncnc(NCc3ccc(C(F)(F)F)cc3)c2c1", "Potency": "inactive"},
      {"smiles": "Cn1nnnc1Sc1ncnc2scc(-c3cccc(Br)c3)c12", "Potency": "inactive"},
      {"smiles": "O=S(=O)(Nc1cccc2ccccc12)c1ccc(NCc2ccc(Br)cc2O)cc1", "Potency": "inactive"},
      {"smiles": "C=C(C)c1cc2c(s1)c1cnn(Cc3ccccc3F)c(=O)c1n2C", "Potency": "inactive"},
      {"smiles": "S=c1[nH]c2ccccc2n1CCc1ccccc1", "Potency": "inactive"},
      {"smiles": "O=C(NCc1ccc(F)cc1)n1cc(P(=S)(c2ccccc2)c2ccccc2)c2ccccc21", "Potency": "inactive"},
      {"smiles": "Cc1ccsc1CN(C)c1ncnc2ccc(-c3ccoc3)cc12", "Potency": "inactive"},
      {"smiles": "N#Cc1ccc(-c2ccc(CNc3ccc(N4CCC(C(F)(F)F)CC4)cc3)o2)cc1", "Potency": "inactive"},
      {"smiles": "CC(Cc1cnccn1)Nc1cnc2c(O)ccc(C(=O)O)c2c1", "note": "(stereo not given)", "Potency": "inactive"},
      {"smiles": "O=C(Nc1ccc(-n2cncn2)c(F)c1)Nc1nnc(-c2ccncc2)s1", "Potency": "inactive"},
      {"smiles": "Cc1ccc(-c2ccc(=O)n(CC(=O)N(C)C(C)C(C)C)n2)cc1", "note": "(stereo not given)", "Potency": "inactive"},
      {"smiles": "COC(=O)c1cncc(NC(=O)c2cccs2)c1", "Potency": "inactive"},
      {"smiles": "COc1cccc(C2=Nn3c(nnc3-c3ccc(OC)cc3OC)SC2)c1", "Potency": "inactive"},
      {"smiles": "Cn1nnnc1Sc1ncnc2scc(-c3ccccc3Br)c12", "Potency": "inactive"},
      {"smiles": "Cc1cc(NS(=O)(=O)c2ccc(NC(=O)Cc3ccc(Cl)c(Cl)c3)cc2)on1", "Potency": "inactive"},
      {"smiles": "Cc1cc(NS(=O)(=O)c2ccc(NC(=O)Cc3ccc(Cl)cc3Cl)cc2)no1", "Potency": "inactive"},
      {"smiles": "N/C(=N\\c1nnc(-c2ccncc2)s1)Nc1ccc(F)c(C(F)(F)F)c1", "Potency": "inactive"},
      {"smiles": "O=C(Nc1nnc(-c2ccncc2)s1)Nc1ccc(Cl)c2ccccc12", "Potency": "inactive"},
      {"smiles": "CC1(C)CCC(C)(C)c2cc([S+](=O)([O-])N3CCN([S+](=O)([O-])c4c(F)cccc4F)CC3)ccc21", "Potency": "inactive"},
      {"smiles": "Cc1ccc(OCCn2c(CCNC(=O)COc3ccccc3Br)nc3ccccc32)cc1", "Potency": "inactive"},
      {"smiles": "Cc1cccc(S(=O)(=O)NC2CCN(C#N)C2)c1", "note": "(stereo not given)", "Potency": "inactive"},
      {"smiles": "O=C(OCC#CCSc1nnc(-c2cccc3ccccc23)o1)c1ccc(F)nc1", "Potency": "inactive"},
      {"smiles": "Cc1cc(C)nc(NC(=S)N2CCN(c3ccccc3C#N)CC2)c1", "Potency": "inactive"},
      {"smiles": "O=C1c2ccccc2C(=O)N1c1ccc2ccccc2n1", "Potency": "inactive"},
      {"smiles": "CC(=O)N1CCc2cc(-c3nc(NC(=O)Cc4ccc5c(c4)OCO5)sc3C)ccc21", "Potency": "inactive"},
      {"smiles": "O=C1c2ccccc2C(=O)N1c1cccc2cnccc12", "Potency": "inactive"},
      {"smiles": "Cc1ccc(C(=O)Oc2ccc(-c3nc4ccccc4[nH]3)cc2)cc1Br", "Potency": "inactive"},
      {"smiles": "O=[S+]([O-])(c1ccc(-c2ccccc2)cc1)N1CCN([S+](=O)([O-])c2ccc3c(c2)OCCO3)CC1", "Potency": "inactive"},
      {"smiles": "Cc1ccc(Cl)cc1NS(=O)(=O)c1cc2c(cc1Cl)CCC(=O)N2", "Potency": "inactive"},
      {"smiles": "Cc1cnc(-c2ccccc2C2COC2)nc1NCc1ccc(-n2ccnn2)cc1", "Potency": "inactive"},
      {"smiles": "Cc1ccc(NC(=O)c2cnn3c(C)cc(C)nc23)cc1", "Potency": "inactive"},
      {"smiles": "O=C1NS(=O)(=O)c2cc(Br)ccc21", "Potency": "inactive"},
      {"smiles": "Cc1cc2c(s1)c1cnn(Cc3ccc(F)c(C)c3)c(=O)c1n2C", "Potency": "inactive"},
      {"smiles": "O=C(Nc1ccc(-n2ccnc2)c(F)c1)Nc1nnc(-c2ccncc2)s1", "Potency": "inactive"},
      {"smiles": "Cc1cc2c(s1)c1cnn(Cc3c(F)c(F)c(C)c(F)c3F)c(=O)c1n2C", "Potency": "inactive"}
    ]}
  ]
}
